# Results as given in PubChem BioAssay (Tox21).
# Records with an inconclusive call do not appear. Where a call stands in place of a potency, no number is given. A number with no mark means an inactive call. Active and inactive are the calls of the source. Unless noted, calls follow the shape of the full dose curve.
# Key:
# [1] = qHTS assay to identify small molecule antagonists of the vitamin D receptor (VDR) signaling pathway - cell viability counter screen (AID 743225; active = well fitted curve in the direction sought with a large enough effect in the repeat runs; an effect the other way counts as inactive or inconclusive; also: nearly all actives have a fitted effect of over 50% in size)
# Method in brief: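 VDR-UAS-bla HEK 293T cells were plated and incubated 4 h at 37C, then dosed with compound plus 3 nM (final) 1-alpha,25-dihydroxyvitamin D3 for 16 h. After the 2 h beta-lactamase read, viability in the same wells was read as CellTiter-Glo luminescence after 30 min at room temperature.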
# [2] = qHTS assay to identify small molecule agonists of the NFkB signaling pathway (AID 1159509; active = well fitted curve in the direction sought with a large enough effect in the signal ratio in the repeat runs, not every such curve was filed as active; the % refers to the signal ratio; also: series mostly up to about 61 µM)
# Method in brief: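 Pathway activation was measured in ME-180 cells stably expressing beta-lactamase under NF-kB response element control. Substrate cleavage was read as the 460/530 nm emission shift after 5 hr compound incubation.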
# [3] = qHTS assay to identify small molecule agonists of the NFkB signaling pathway - cell viability counter screen (AID 1159515); also: nearly all actives have a fitted effect of over 55% in size; also: potency is read from the fitted curve at half-maximal effect
# Method in brief: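 Counter screen run alongside the NFkB-bla agonist assay: ME-180 reporter cells exposed to compounds for 5 hr, then lysed with CellTiter-Glo in the same wells. Luminescence, read after 30 min, reflects viable cells.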
# [4] = qHTS assay to identify small molecule agonists of the endoplasmic reticulum stress response signaling pathway (AID 1159516; active = well fitted activation curve with a large enough effect in the signal ratio in the repeat runs, not every such curve was filed as active; the % refers to the signal ratio; also: potency is read from the fitted curve at half-maximal effect)
# Method in brief: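 For this screen, HeLa cells stably carrying beta-lactamase under the ER stress response element received test compounds, positive controls or DMSO for 5 hr at 37 C; B/G FRET substrate was then added and dual-wavelength emission recorded.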
# [5] = qHTS assay to identify small molecule antagonists of the retinoid-related orphan receptor gamma (ROR-gamma) signaling pathway - cell viability counter screen (AID 1159520; active = well fitted curve in the direction sought with a large enough effect in the repeat runs; an effect the other way counts as inactive or inconclusive; also: nearly all actives have a fitted effect of over 50% in size; also: potency is read from the fitted curve at half-maximal effect)
# Method in brief: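 Tet-on ROR gamma CHO cells were given compounds for 2 hr, then doxycycline hyclate at 1 uM final, and incubated 16 hr at 37 C. Viability was measured as ATP content by CellTiter-Glo luminescence.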
# [6] = biological target: Nuclear receptor ROR-gamma (Homo sapiens) (UniProt P51449); assay: qHTS assay to identify small molecule antagonists of the retinoid-related orphan receptor gamma (ROR-gamma) signaling pathway (AID 1159521; active = well fitted curve in the direction sought with a large enough effect in the repeat runs; an effect the other way counts as inactive or inconclusive; also: nearly all actives have a fitted effect of over 50% in size; also: potency is read from the fitted curve at half-maximal effect;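 as to activity change, negative = inhibition: CHO cells with doxycycline inducible ROR-gamma driving an RORE luciferase reporter; top concentration of the series differs between compounds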)
# Method in brief: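 Tet-on ROR-gamma CHO cells with ROR response element-luciferase reporter; compounds added 2 hr before 1 uM doxycycline induction, then 16 hr at 37 C. Antagonism scored as decreased ONE-Glo luminescence.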
# [7] = qHTS assay to identify small molecule agonists of the AP-1 signaling pathway - cell viability counter screen (AID 1159525); also: nearly all actives have a fitted effect of over 55% in size; also: potency is read from the fitted curve at half-maximal effect
# Method in brief: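 Same-well cytotoxicity counter screen of the Tox21 10K library in ME-180 cells. The readout is ATP-dependent luminescence after 5 h compound treatment. Data are normalised to DMSO and tetra n-octyl ammonium bromide controls.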
# [8] = qHTS assay to identify small molecule agonists of the AP-1 signaling pathway (AID 1159526)
# [9] = biological target: Retinoic acid receptor RXR-alpha (Homo sapiens) (UniProt P19793); assay: qHTS assay to identify small molecule agonists of the RXR signaling pathway (AID 1159527); also: nearly all actives have a fitted effect of over 35% in size
# Sequence of Retinoic acid receptor RXR-alpha (Homo sapiens) (P19793 whole entry, looked up): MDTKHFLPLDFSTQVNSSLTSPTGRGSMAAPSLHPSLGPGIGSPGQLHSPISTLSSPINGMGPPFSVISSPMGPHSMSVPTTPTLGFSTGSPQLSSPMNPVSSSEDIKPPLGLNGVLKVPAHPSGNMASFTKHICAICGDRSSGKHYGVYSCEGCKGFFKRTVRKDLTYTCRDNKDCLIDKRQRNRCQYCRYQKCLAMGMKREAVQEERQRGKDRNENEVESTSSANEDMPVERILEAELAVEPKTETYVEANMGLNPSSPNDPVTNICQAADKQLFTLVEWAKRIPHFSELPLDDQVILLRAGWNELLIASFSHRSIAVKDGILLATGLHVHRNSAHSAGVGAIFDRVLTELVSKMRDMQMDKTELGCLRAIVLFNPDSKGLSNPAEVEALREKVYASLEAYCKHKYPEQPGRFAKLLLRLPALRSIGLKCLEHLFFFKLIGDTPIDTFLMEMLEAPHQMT
# Method in brief: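 GeneBLAzer RXR-alpha-UAS-bla HEK 293T cells in 2% charcoal-stripped FBS medium were exposed to compounds for 16 hr at 37 C in agonist mode. Beta-lactamase reporter read as 460/530 nm FRET ratio after 2 hr substrate loading.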
SMILES,Potency [1],outcome [2],Potency [3],Potency [4],Potency [5],Potency [6],Potency [7],outcome [8],Potency [9],"activity, negative = cytotoxicity [5]","activity change, negative = inhibition [6]","viability change, negative = cytotoxic [7]",activation [8],activation [9]
O=C(c1ccccc1)C1CCC1,inactive,inactive,inactive,inactive,inactive,inactive,inactive,inactive,inactive,,,,,
O=P(O)(O)Oc1ccccc1,inactive,inactive,inactive,inactive,inactive,inactive,inactive,inactive,inactive,,,,,
C[C@H](CS)C(=O)N1CCC[C@H]1C(=O)O,,inactive,inactive,inactive,inactive,inactive,inactive,inactive,inactive,,,,,
COC(OC)OC,inactive,inactive,inactive,inactive,inactive,inactive,inactive,inactive,inactive,,,,,
CC1CCCO1 (centres undefined),inactive,inactive,inactive,inactive,inactive,inactive,inactive,inactive,inactive,,,,,
CC(C)(C(=O)c1cccnc1)c1cccnc1,inactive,inactive,inactive,inactive,inactive,inactive,inactive,inactive,inactive,,,,,
Cc1ccc2c(c1)CCCN2,inactive,inactive,inactive,inactive,inactive,inactive,inactive,inactive,inactive,,,,,
C[C@@H]1C[C@H]2[C@@H]3CCC4=CC(=O)C=C[C@]4(C)[C@@]3(F)[C@@H](O)C[C@]2(C)[C@@]1(O)C(=O)COP(=O)(O)O,inactive,inactive,inactive,inactive,inactive,inactive,inactive,inactive,inactive,,,,,
O=CNNC=O,inactive,inactive,inactive,inactive,inactive,inactive,inactive,inactive,inactive,,,,,
CNC1CCCN(c2c(F)cc3c(=O)c(C(=O)O)cn(C4CC4)c3c2OC)C1 (centres undefined),inactive,inactive,inactive,inactive,inactive,inactive,inactive,inactive,inactive,,,,,
CCCCCCCCCCCCCOC(=O)CCSCCC(=O)OCCCCCCCCCCCCC,inactive,inactive,inactive,inactive,,,,,,0.433% [at 19 µM],-3.96% [at 19 µM],-10.6% [at 15.8 µM],-14.2% [at 15.8 µM],4.41% [at 15.8 µM]
O=C(CCS)OCC(COC(=O)CCS)(COC(=O)CCS)COC(=O)CCS,inactive,inactive,inactive,8.71 µM (active),inactive,inactive,inactive,inactive,inactive,,,,,
CC(C)COC(=O)COc1cc(Cl)c(Cl)cc1Cl,inactive,inactive,inactive,inactive,inactive,inactive,inactive,inactive,inactive,,,,,
O=C1[C@@H]2[C@H]3CC[C@H](C3)[C@@H]2C(=O)N1CCCCN1CCN(c2ncccn2)CC1,,inactive,inactive,inactive,inactive,inactive,inactive,inactive,inactive,,,,,
CCN(CC)CCNC(=O)c1cc(Cl)c(N)cc1OC,inactive,inactive,inactive,inactive,inactive,inactive,inactive,inactive,,,,,,
CC(=O)OC(C)C[N+](C)(C)C (centres undefined),inactive,inactive,inactive,inactive,inactive,inactive,inactive,,inactive,,,,,
COc1ccc(/C=C/C(=O)c2ccc(OC)cc2OC)cc1,inactive,inactive,inactive,inactive,inactive,inactive,inactive,,,,,,,
CSCC[C@H](NC(=O)[C@H](Cc1c[nH]c2ccccc12)NC(=O)CCNC(=O)OC(C)(C)C)C(=O)N[C@@H](CC(=O)O)C(=O)N[C@@H](Cc1ccccc1)C(N)=O,inactive,inactive,inactive,inactive,inactive,inactive,inactive,inactive,inactive,,,,,
O=c1[nH][nH]c(=O)c2cc([N+](=O)[O-])ccc12,inactive,inactive,inactive,inactive,inactive,inactive,inactive,inactive,inactive,,,,,
CCN(CC)c1ccc(C(=C2C=CC(=[N+](CC)CC)C=C2)c2ccc(S(=O)(=O)O)cc2S(=O)(=O)[O-])cc1,inactive,inactive,43.6 µM (active),inactive,8.63 µM (active),12.2 µM (active),19.5 µM (active),,inactive,,,,,
ClC1=C(Cl)C1(Cl)Cl,inactive,inactive,inactive,inactive,inactive,inactive,inactive,inactive,inactive,,,,,
CCCCCCC(O)CCCCCCCCCCC(=O)OC (centres undefined),inactive,inactive,inactive,inactive,inactive,inactive,inactive,,inactive,,,,,
CCc1ccc(C)cc1,inactive,inactive,inactive,inactive,inactive,inactive,inactive,inactive,inactive,,,,,
